# Measurements as given in PubChem BioAssay (NCI).
# The panel holds about 79,000 compounds, 15% with a hit somewhere; the sample as a whole holds those more often. Values without a mark were called inactive. The source made the active and inactive calls. Cut-off read from the data, not from the text of the source: active = growth inhibition above about 70%; inactive = the rest.
# Legend:
# [1] = NCI Yeast Anticancer Drug Screen. Data for the wt2 strain (AID 169);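 note: 0% = growth of vehicle-treated yeast cultures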; settings: S. cerevisiae wt2 strain growth inhibition, hits give high values
# Outline: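 Yeast cells were exposed to test compounds, and growth inhibition was measured relative to vehicle-treated controls.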
# [2] = NCI Yeast Anticancer Drug Screen. Data for the mlh1 strain (AID 171);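 note: 0% = growth of vehicle-treated control cultures of the same strain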; settings: S. cerevisiae mlh1 strain growth inhibition, hits give high values
# Outline: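 Yeast carrying a defined genetic alteration in DNA damage repair or cell cycle control were exposed to test compounds. Growth inhibition was measured relative to vehicle-treated controls.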
# [3] = NCI Yeast Anticancer Drug Screen. Data for the sgs1 strain (AID 173);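 note: 0% = growth of vehicle-only control cultures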; settings: S. cerevisiae sgs1 mutant, hits give high values
# Outline: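 Yeast mutant strains carrying defined defects in DNA damage repair or cell cycle control were exposed to test compounds. Growth inhibition was scored against vehicle-treated controls.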
# [4] = NCI Yeast Anticancer Drug Screen. Data for the mlh1 rad18 strain (AID 175); settings: S. cerevisiae mlh1 rad18 strain growth inhibition, hits give high values
# Outline: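 Growth inhibition of the yeast strain was measured after compound exposure and expressed relative to vehicle-treated controls. The strain carries defined defects in DNA damage repair.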
# [5] = NCI Yeast Anticancer Drug Screen. Data for the rad52 strain (AID 147);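 note: 0% = growth of vehicle-treated control cultures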; settings: S. cerevisiae rad52 mutant growth inhibition, hits give high values
# Outline: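 Yeast strain carrying a DNA damage repair alteration was exposed to test compounds. Growth inhibition was measured relative to vehicle-treated controls.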
# [6] = NCI Yeast Anticancer Drug Screen. Data for the wt1 strain (AID 149);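 note: 0% = growth of vehicle-treated wt1 cultures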; settings: S. cerevisiae wt1 strain (SPY 50644) growth inhibition, hits give high values
# Outline: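 Readout: yeast growth inhibition, normalised to vehicle controls, in the wt1 strain exposed to test compounds.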
# [7] = NCI Yeast Anticancer Drug Screen. Data for the rad50EPP+ strain (AID 151);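 note: 0% = growth of vehicle-treated control cultures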; settings: S. cerevisiae rad50 mutant strain, hits give high values
# Outline: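 Yeast strain carrying rad50 alteration (rad50EPP+) exposed to compounds; growth inhibition measured relative to vehicle-treated controls.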
# [8] = NCI Yeast Anticancer Drug Screen. Data for the mgt1 strain (AID 153); settings: S. cerevisiae mgt1 mutant growth inhibition, hits give high values
# Outline: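 Yeast mgt1 strain (DNA repair/cell-cycle alteration panel) exposed to compounds; growth inhibition measured relative to vehicle-treated controls.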
# [9] = NCI Yeast Anticancer Drug Screen. Data for the rad50 strain (AID 155);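 note: 0% = growth of vehicle-only cultures of the same strain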; settings: S. cerevisiae rad50 strain growth inhibition, hits give high values
# Outline: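 Compounds were tested on a yeast strain with an engineered DNA damage repair alteration; the reported value is growth inhibition normalised to vehicle treatment.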
# [10] = NCI Yeast Anticancer Drug Screen. Data for the mec2-1 strain (AID 157); settings: S. cerevisiae mec2-1 strain, hits give high values
# Outline: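 mec2-1 yeast strain, carrying an alteration in DNA damage repair or cell cycle control, was exposed to compounds; growth inhibition was measured relative to vehicle-treated controls.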
# [11] = NCI Yeast Anticancer Drug Screen. Data for the rad14 strain (AID 159);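 note: 0% = growth of vehicle-treated control cultures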; settings: S. cerevisiae rad14 strain growth inhibition, hits give high values
# Outline: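 Compound-treated yeast with a defined DNA-repair lesion; growth inhibition normalised to vehicle-treated cultures.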
# [12] = NCI Yeast Anticancer Drug Screen. Data for the sgs1 mgt1 strain (AID 161);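 note: 0% = growth of cultures given vehicle only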; settings: S. cerevisiae sgs1 mgt1 strain, hits give high values
# Outline: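 Compounds are added to genetically altered yeast, and growth is compared with cultures given vehicle alone to give percent inhibition.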
# [13] = NCI Yeast Anticancer Drug Screen. Data for the CLN2oe strain (AID 163);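 note: 0% = growth of vehicle-only control cultures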; settings: S. cerevisiae CLN2oe strain, hits give high values
# Outline: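 Yeast cells carrying a defined cell-cycle control alteration were exposed to test compounds. Growth inhibition was scored against vehicle-treated control cultures.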
# [14] = NCI Yeast Anticancer Drug Screen. Data for the cln2 rad14 strain (AID 165);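 note: 0% = growth equal to vehicle treated cultures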; settings: S. cerevisiae cln2 rad14 strain, hits give high values
# Outline: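 Yeast carrying cln2 and rad14 alterations (cell cycle control and DNA damage repair) were exposed to compounds. Growth inhibition was measured against vehicle-treated controls.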
# [15] = NCI Yeast Anticancer Drug Screen. Data for the bub3 strain (AID 167); settings: S. cerevisiae bub3 mutant strain, hits give high values
# Outline: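 Growth of a checkpoint-deficient yeast mutant is measured after compound exposure. Values represent inhibition relative to vehicle.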
# [16] = NCI Yeast Anticancer Drug Screen. Data for the rad18 strain (AID 177); settings: S. cerevisiae rad18 mutant growth inhibition, hits give high values
# Outline: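 Yeast carrying a defined DNA damage repair alteration were exposed to compounds. Growth inhibition was expressed relative to vehicle-treated controls.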
# [17] = at 5.0 µM (retest, dose inferred, filed as 0.5)
# [18] = at 50.0 µM (retest, dose inferred, filed as 5.0)
smiles,measurement,setting,value
CSC(=S)N/N=C(\C)c1cccc(C)n1,growth inhibition,[1]; at 1.2 µM,-6%
same,growth inhibition,[1]; at 3.7 µM,-6%
same,growth inhibition,[1]; at 11.0 µM,-5%
same,growth inhibition,[1]; at 33.0 µM,63%
same,growth inhibition,[1]; at 100.0 µM,99% (active)
same,growth inhibition,[2]; at 1.2 µM,-11%
same,growth inhibition,[2]; at 3.7 µM,-1%
same,growth inhibition,[2]; at 11.0 µM,-6%
same,growth inhibition,[2]; at 33.0 µM,29%
same,growth inhibition,[2]; at 100.0 µM,99% (active)
same,growth inhibition,[3]; at 1.2 µM,-3%
same,growth inhibition,[3]; at 3.7 µM,-5%
same,growth inhibition,[3]; at 11.0 µM,-4%
same,growth inhibition,[3]; at 33.0 µM,57%
same,growth inhibition,[3]; at 100.0 µM,99% (active)
same,growth inhibition,[4]; [17],20%
same,growth inhibition,[4]; [18],99% (active)
same,growth inhibition,[4]; at 50.0 µM,99.2% (active)
[N-]=N[N+]#I1OC(C(F)(F)F)(C(F)(F)F)c2ccccc21,growth inhibition,[5]; at 1.2 µM,44%
same,growth inhibition,[5]; at 3.7 µM,82% (active)
same,growth inhibition,[5]; at 11.0 µM,97% (active)
same,growth inhibition,[5]; at 33.0 µM,99% (active)
same,growth inhibition,[5]; at 100.0 µM,100% (active)
same,growth inhibition,[6]; at 1.2 µM,17%
same,growth inhibition,[6]; at 3.7 µM,84% (active)
same,growth inhibition,[6]; at 11.0 µM,99% (active)
same,growth inhibition,[6]; at 33.0 µM,99% (active)
same,growth inhibition,[6]; at 100.0 µM,99% (active)
same,growth inhibition,[7]; at 1.2 µM,3%
same,growth inhibition,[7]; at 3.7 µM,13%
same,growth inhibition,[7]; at 11.0 µM,42%
same,growth inhibition,[7]; at 33.0 µM,93% (active)
same,growth inhibition,[7]; at 100.0 µM,99% (active)
same,growth inhibition,[8]; at 1.2 µM,38%
same,growth inhibition,[8]; at 3.7 µM,88% (active)
same,growth inhibition,[8]; at 11.0 µM,99% (active)
same,growth inhibition,[8]; at 33.0 µM,100% (active)
same,growth inhibition,[8]; at 100.0 µM,100% (active)
same,growth inhibition,[9]; at 1.2 µM,58%
same,growth inhibition,[9]; at 3.7 µM,90% (active)
same,growth inhibition,[9]; [17],7%
same,growth inhibition,[9]; at 11.0 µM,97% (active)
same,growth inhibition,[9]; at 33.0 µM,100% (active)
same,growth inhibition,[9]; [18],99% (active)
same,growth inhibition,[9]; at 50.0 µM,91.7% (active)
same,growth inhibition,[9]; at 100.0 µM,100% (active)
same,growth inhibition,[10]; at 1.2 µM,45%
same,growth inhibition,[10]; at 3.7 µM,91% (active)
same,growth inhibition,[10]; [17],2%
same,growth inhibition,[10]; at 11.0 µM,99% (active)
same,growth inhibition,[10]; at 33.0 µM,100% (active)
same,growth inhibition,[10]; [18],99% (active)
same,growth inhibition,[10]; at 50.0 µM,93.7% (active)
same,growth inhibition,[10]; at 100.0 µM,99% (active)
same,growth inhibition,[11]; at 1.2 µM,27%
same,growth inhibition,[11]; at 3.7 µM,90% (active)
same,growth inhibition,[11]; at 11.0 µM,99% (active)
same,growth inhibition,[11]; at 33.0 µM,100% (active)
same,growth inhibition,[11]; at 100.0 µM,99% (active)
same,growth inhibition,[12]; [17],81% (active)
same,growth inhibition,[12]; [18],98% (active)
same,growth inhibition,[12]; at 50.0 µM,92.8% (active)
same,growth inhibition,[13]; at 1.2 µM,40%
same,growth inhibition,[13]; at 3.7 µM,81% (active)
same,growth inhibition,[13]; at 11.0 µM,98% (active)
same,growth inhibition,[13]; at 33.0 µM,99% (active)
same,growth inhibition,[13]; at 100.0 µM,98% (active)
same,growth inhibition,[14]; [17],47%
same,growth inhibition,[14]; [18],98% (active)
same,growth inhibition,[14]; at 50.0 µM,92% (active)
same,growth inhibition,[15]; at 1.2 µM,28%
same,growth inhibition,[15]; at 3.7 µM,83% (active)
same,growth inhibition,[15]; [17],91% (active)
same,growth inhibition,[15]; at 11.0 µM,99% (active)
same,growth inhibition,[15]; at 33.0 µM,100% (active)
same,growth inhibition,[15]; [18],98% (active)
same,growth inhibition,[15]; at 50.0 µM,92.8% (active)
same,growth inhibition,[15]; at 100.0 µM,97% (active)
same,growth inhibition,[1]; at 1.2 µM,18%
same,growth inhibition,[1]; at 3.7 µM,76% (active)
same,growth inhibition,[1]; at 11.0 µM,98% (active)
same,growth inhibition,[1]; at 33.0 µM,99% (active)
same,growth inhibition,[1]; at 100.0 µM,99% (active)
same,growth inhibition,[2]; at 1.2 µM,53%
same,growth inhibition,[2]; at 3.7 µM,90% (active)
same,growth inhibition,[2]; at 11.0 µM,98% (active)
same,growth inhibition,[2]; at 33.0 µM,99% (active)
same,growth inhibition,[2]; at 100.0 µM,99% (active)
same,growth inhibition,[3]; at 1.2 µM,41%
same,growth inhibition,[3]; at 3.7 µM,89% (active)
same,growth inhibition,[3]; at 11.0 µM,98% (active)
same,growth inhibition,[3]; at 33.0 µM,99% (active)
same,growth inhibition,[3]; at 100.0 µM,99% (active)
same,growth inhibition,[4]; [17],34%
same,growth inhibition,[4]; [18],99% (active)
same,growth inhibition,[4]; at 50.0 µM,92% (active)
same,growth inhibition,[16]; at 1.2 µM,62%
same,growth inhibition,[16]; at 3.7 µM,89% (active)
same,growth inhibition,[16]; at 11.0 µM,98% (active)
same,growth inhibition,[16]; at 33.0 µM,99% (active)
same,growth inhibition,[16]; at 100.0 µM,99% (active)
